Assay results as given in the supplement of paper PMC3334620.
The full ranking holds about 33,000 sequences; the median of “E-score (-0.5 to 0.5)” is about -0.016, and the highest 2% start at about 0.3. Shown is part of a subset that was picked to be rich in the highest values.

Target: T1, Yer184c (UniProt P39961)
T1 sequence: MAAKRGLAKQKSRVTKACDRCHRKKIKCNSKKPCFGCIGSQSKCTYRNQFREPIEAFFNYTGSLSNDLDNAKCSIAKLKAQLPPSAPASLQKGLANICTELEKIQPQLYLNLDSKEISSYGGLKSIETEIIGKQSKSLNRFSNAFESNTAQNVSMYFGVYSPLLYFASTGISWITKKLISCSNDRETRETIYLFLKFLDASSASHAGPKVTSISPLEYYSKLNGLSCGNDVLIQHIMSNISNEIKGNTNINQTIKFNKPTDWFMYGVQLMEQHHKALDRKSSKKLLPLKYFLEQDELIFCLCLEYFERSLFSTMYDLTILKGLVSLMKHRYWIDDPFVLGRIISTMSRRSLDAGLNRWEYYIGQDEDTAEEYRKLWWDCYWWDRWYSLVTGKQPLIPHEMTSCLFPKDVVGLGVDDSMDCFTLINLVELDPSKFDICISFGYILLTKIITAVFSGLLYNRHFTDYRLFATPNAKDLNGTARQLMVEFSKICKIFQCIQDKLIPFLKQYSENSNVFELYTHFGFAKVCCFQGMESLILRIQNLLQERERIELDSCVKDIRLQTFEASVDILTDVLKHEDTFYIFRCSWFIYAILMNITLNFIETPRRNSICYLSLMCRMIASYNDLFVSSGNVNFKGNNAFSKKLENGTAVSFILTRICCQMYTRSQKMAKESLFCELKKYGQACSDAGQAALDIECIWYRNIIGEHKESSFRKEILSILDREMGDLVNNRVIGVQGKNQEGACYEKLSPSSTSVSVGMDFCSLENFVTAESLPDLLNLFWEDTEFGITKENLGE
Assay: PBM E-score (8-mer binding enrichment) (E-score (-0.5 to 0.5)); higher = stronger / more preferred TF binding
Settings: protein concentration: 100 nM; construct: GST-full length
Experimental: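 Universal 'all 10-mer' protein binding microarrays (Agilent AMADID 015681) probed with GST-tagged S. cerevisiae TFs (full-length or DBD) made by in vitro transcription/translation (PURExpress), about 100-200 nM. Bound TF was detected with fluorescent anti-GST. Each ungapped 8-mer (which stands for itself and its reverse complement) is scored by the PBM enrichment score (E-score), a modified Wilcoxon-Mann-Whitney statistic from -0.5 to +0.5, computed with the Universal PBM Analysis Suite. Scale: above 0.35 generally sequence-specific binding.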

Sequence | PBM E-score
TAAGGTGA | -0.0772
CCGGTAAC | 0.259
GATCCGAA | 0.375
AGTCCGGG | 0.212
AATGCCAT | 0.055
CTTGGATC | -0.0713
GGTCCGAA | 0.303
CCGAACTA | 0.323
CGTTCAGA | -0.0522
GCTTTTCC | 0.109
AGTAGCTC | -0.00154
AACGCAGT | -0.081
ATTTTCGG | 0.377
GCGGAAGC | 0.105
GACAGTAC | 0.135
ATATAAAG | 0.0639
TGTATAAA | 0.0524
ATCGGCAG | 0.247
ATATTGGC | -0.0624
AGGCTCAC | -0.273
AAAGTTAT | 0.134
ACCCCGCA | -0.0654
CTATTTAA | 0.0903
CTTTAATA | 0.245
ATGCTGGG | -0.0916

Sequence | PBM E-score
CTCCGAAC | 0.323
AGCTTAAT | 0.201
GCCGGCTA | 0.266
CACCCGTG | -0.169
ATTTATTC | 0.329
CAATCCGC | 0.095
ATACGGAA | 0.412
ATTGTTGA | 0.141
GCATTGCC | -0.0318
ATTTGCCG | 0.306
AGGCTAAA | -0.0661
ACCGAAAT | 0.218
GAGAGGAC | -0.128
ACGGGACC | -0.109
CACGGAAG | 0.149
GGTCGAAA | -0.168
GTACGGAA | 0.28
TCATCGCA | -0.0385
CGGAACAC | 0.356
GCGGATGA | 0.125
GAGAGGGC | -0.293
GTATACAA | 0.125
AGTGAGAA | 0.118
GCTACAGA | -0.185
AACGCGGA | 0.178

Sequence | PBM E-score
CACACTGC | -0.155
CCGTTCCG | 0.304
TAGCGAGA | 0.00559
CATCTCGG | 0.272
ACGGGATC | 0.0948
CCGGTAGA | 0.264
CGGTTCGC | 0.0153
ATCGGCAC | 0.27
AGCCGAGC | 0.318
AATAATAT | 0.333
CTACCGAA | 0.105
CGGACCGA | 0.402
AATATATA | 0.267
TTACCGAA | 0.336
CACCGGAG | 0.173
CTGTGTTC | 0.093
ACCGAACG | 0.235
GCTCCGCA | 0.0792
AGGCGCCG | 0.207
ACAGTAGT | -0.0892
CATCCGGC | 0.358
GATGCCGA | 0.319
CAGGTCGG | -0.119
GTCCGAAA | 0.316
CAACGGAG | 0.0267

Sequence | PBM E-score
AACTGCTC | -0.0494
CACTCCGG | 0.306
GCTCCGAA | 0.298
AATTCCCA | -0.123
CTACCCAC | -0.304
GCCGGCGA | 0.311
GCGAGAAA | -0.0014
ATCGGCAT | 0.267
CGCGGCGC | 0.259
CTCGACCC | -0.118
CGGAACTA | 0.414
ACGCGCAA | 0.156
AATCCGCA | 0.101
TGCCGTAA | 0.0109
CGGTTGAC | 0.113
AAGTGTCA | -0.293
AACCGGTA | 0.0801
CTACTGGA | -0.271
CCTACCAA | 0.0704
GTCGAGAA | -0.0535
AACGGACA | 0.202
CCGGACTC | 0.341
GAGTATGC | -0.00892
AGCGGTGA | -0.0103
ATCCGTTA | 0.367

Sequence | PBM E-score
ATGGCCCG | -0.0155
CCGGCAAA | 0.374
AGAGCTTA | 0.0135
ATCGGAAA | 0.344
GATATACA | 0.128
AGCCGAAC | 0.279
AGGTCCGA | 0.197
CCCTTTGA | -0.266
CATCCGTA | 0.206
CCGGGCCG | 0.429
ACCCGGCG | 0.198
AAGCCGTA | 0.224
CCACGGAC | -0.00729
CCGCCTCA | -0.051
GTTGTACA | 0.277
GGCCGAAC | 0.305
GGCCCGGA | 0.301
TCGAAAAA | 0.169
TCAATGGA | -0.0551
AAATATGA | 0.0794
CCGGCTCC | 0.293
ACAAAACT | 0.144
GTTTTACA | -0.015
CTCCAGTC | -0.195
GCTGGAAA | 0.133

Sequence | PBM E-score
CGGAACCA | 0.338
AGAGGTTA | -0.0189
AACGCCGA | 0.415
TCAGGAAA | 0.112
CTCGGCCA | 0.204
ACCCGCGG | 0.351
CCCCAGGG | -0.297
ATAGAGGG | -0.135
CAATGCAG | -0.0658
CGGTATTA | 0.251
GTCCGGCA | 0.285
ATTTTTAA | 0.333
AAATGCCC | -0.175
GGACCTGA | -0.0219
ACGGAATA | 0.321
CGGGGATA | 0.0634
CGGAAATA | 0.424
GCGGCAAA | 0.107
ACCGAGAA | 0.282
TCCCGAAA | 0.196
CACCGAGC | 0.231
ACTTCCGG | 0.335
CTCGGCAA | 0.319
ATCGCCGC | 0.206
ACGTTCCG | 0.0307

Sequence | PBM E-score
GGACTTTA | 0.156
CCTTGCCA | -0.0398
GTCCTGCA | -0.122
ACCCTCGT | -0.116
CATCCGAA | 0.338
CACACCGG | 0.0348
CCGCCGGA | 0.316
CAGGAAAC | 0.117
CAAGGAAA | -0.0602
ATCTAGCC | 0.00276
AATATTAT | 0.293
TATTCTAA | 0.181
CTGCCGAC | 0.0291
ACCGGCAC | 0.363
CCGGAAGG | 0.28
CGGGAACA | 0.313
CGGTGGTC | -0.0197
CATCGCAG | -0.28
GGGACCGA | 0.158
CATGCCGG | 0.366
AGCTTGGA | -0.226
CTTCCTGC | -0.314
